Measurements published in the supplement of paper PMC9023506.
Where a name gives a salt, the structure may show the parent alone.

Test system: Danio rerio larvae (5 dpf)
Test: optomotor response to red moving lines, difference vs DMSO (percentage points (treated minus DMSO)); higher = more of the behaviour than the DMSO vehicle control
Conditions: 10 µM; exposure time: 3 h pre-incubation + 3 h imaging
Description: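 5-dpf wild-type zebrafish larvae were imaged in 96-well plates. They were treated with 190 Tocris FDA-approved drugs at 10 µM (1 µl/ml DMSO) for 3 h before and 3 h during imaging at 28.5 °C, 48 larvae per drug. Automated image analysis gave % time moving and optomotor responses. Values are drug group mean minus DMSO vehicle mean (n=844), in percentage points, for 10 behaviours.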

Structure (SMILES) | optomotor response to red moving lines
Cc1nc(-c2ccc(OCC(C)C)c(C#N)c2)sc1C(=O)O [Febuxostat] | -1.5
O=C(O)c1cc(/N=N/c2ccc(S(=O)(=O)Nc3ccccn3)cc2)ccc1O [Sulfasalazine] | 2.01
NC(=O)N1c2ccccc2C=Cc2ccccc21 [Carbamazepine] | -0.139
Clc1ccc2nsnc2c1NC1=NCCN1 [Tizanidine hydrochloride] | 18.1
CC(=O)Nc1ccc(O)cc1 [Acetaminophen] | -2.99
CNC(=O)c1ccccc1Sc1ccc2c(/C=C/c3ccccn3)n[nH]c2c1 [Axitinib] | 1.5
C[C@H]1C[C@@H]2[C@H]([C@@H](O)C[C@@]3(C)[C@H]2CC[C@]3(O)C(=O)CO)[C@@]2(C)C=CC(=O)C=C12 [Methylprednisolone] | -1.93
Cc1ccccc1C(=O)Nc1ccc(C(=O)N2CCCC(O)c3cc(Cl)ccc32)c(C)c1 (stereo not given) [Tolvaptan] | -7.01
COc1ccccc1Oc1c(NS(=O)(=O)c2ccc(C(C)(C)C)cc2)nc(-c2ncccn2)nc1OCCO [Bosentan] | -14
CC1CNc2c(cccc2S(=O)(=O)N[C@@H](CCCNC(=N)N)C(=O)N2CC[C@@H](C)C[C@@H]2C(=O)O)C1 (stereo not given in full) [Argatroban] | -3.42
NC(=O)OCC(COC(N)=O)c1ccccc1 [Felbamate] | -9.28
O=C(O[C@@H]1C[C@@H]2C[C@H]3C[C@H](C1)N2CC3=O)c1c[nH]c2ccccc12 [Dolasetron mesylate] | -6.24
CN(C)CCC[C@@]1(c2ccc(F)cc2)OCc2cc(C#N)ccc21 [Escitalopram oxalate] | -7.88
CN1CCC[C@@H]1CCO[C@](C)(c1ccccc1)c1ccc(Cl)cc1 [Clemastine fumarate] | 16.7
CC(=O)Oc1cc2c(s1)CCN(C(C(=O)C1CC1)c1ccccc1F)C2 (stereo not given) [Prasugrel] | 5.97
CC(C)OC(=O)C(C)(C)Oc1ccc(C(=O)c2ccc(Cl)cc2)cc1 [Fenofibrate] | 16.3
CCCCCCCCc1ccc(CCC(N)(CO)CO)cc1 | 2.93
CN(C)C(=N)NC(=N)N [Metformin hydrochloride] | 17.8
CC(C)C(=O)OCC(=O)[C@@]12O[C@H](C3CCCCC3)O[C@@H]1C[C@H]1[C@@H]3CCC4=CC(=O)C=C[C@]4(C)[C@H]3[C@@H](O)C[C@@]12C [Ciclesonide] | -8.97
CCOC(=O)C1=C(COCCN)NC(C)=C(C(=O)OC)C1c1ccccc1Cl (stereo not given) [Amlodipine besylate] | -1.08

Structure (SMILES) | optomotor response to red moving lines
CC(C)(C(=O)O)c1ccc(C(O)CCCN2CCC(C(O)(c3ccccc3)c3ccccc3)CC2)cc1 (stereo not given) [Fexofenadine hydrochloride] | 3.62
CC(C)N(CCCCOCC(=O)NS(C)(=O)=O)c1cnc(-c2ccccc2)c(-c2ccccc2)n1 [Selexipag] | -8.23
N#Cc1ccc2[nH]cc(CCCCN3CCN(c4ccc5oc(C(N)=O)cc5c4)CC3)c2c1 [Vilazodone hydrochloride] | 12.8
CN/C(=N\CCSCc1nc[nH]c1C)NC#N [Cimetidine] | 5.88
CC(=O)NC[C@H]1CN(c2ccc(N3CCOCC3)c(F)c2)C(=O)O1 [Linezolid] | 4.59
CCC(C)(C)C(=O)O[C@H]1C[C@@H](C)C=C2C=C[C@H](C)[C@H](CC[C@@H]3C[C@@H](O)CC(=O)O3)[C@H]21 [Simvastatin] | -5.54
CN1CC[C@@H](NC(=O)Nc2ccc(C#N)cc2)C[C@@H]1c1nc2ccccc2[nH]1 | -0.356
O=c1[nH]c(=O)n([C@H]2C[C@H](O)[C@@H](CO)O2)cc1C(F)(F)F [Trifluorothymidine] | 9.66
CCOc1ccccc1OCCN[C@H](C)Cc1ccc(OC)c(S(N)(=O)=O)c1 [Tamsulosin hydrochloride] | -6.78
CCCCNc1cc(C(=O)O)cc(S(N)(=O)=O)c1Oc1ccccc1 [Bumetanide] | 19.3
Cc1ccc(O)c([C@H](CCN(C(C)C)C(C)C)c2ccccc2)c1 [Tolterodine L-tartrate] | -0.0985
COc1cc2nc(N3CCN(C(=O)C4COc5ccccc5O4)CC3)nc(N)c2cc1OC (stereo not given) [Doxazosin mesylate] | -7.06
CCCCC(=O)N(Cc1ccc(-c2ccccc2-c2nnn[nH]2)cc1)[C@H](C(=O)O)C(C)C [Valsartan] | 7.8
O=C(NCC1CCCCN1)c1cc(OCC(F)(F)F)ccc1OCC(F)(F)F (stereo not given) [Flecainide acetate] | -9.35
OCCN1C[C@H](O)[C@@H](O)[C@H](O)[C@H]1CO [Miglitol] | 9.81
Brc1c(NC2=NCCN2)ccc2nccnc12 | 17.8
Clc1ccc(COC(Cn2ccnc2)c2ccc(Cl)cc2Cl)c(Cl)c1 (stereo not given) [Miconazole nitrate] | -8.36
CC1(C)O[C@@H]2[C@@H](CO[C@@]3(COS(N)(=O)=O)OC(C)(C)O[C@@H]23)O1 [Topiramate] | -0.793
Cc1nnc(C(C)C)n1C1C[C@H]2CC[C@@H](C1)N2CC[C@H](NC(=O)C1CCC(F)(F)CC1)c1ccccc1 (stereo in doubt) [Maraviroc] | -6.34
CN(C)CCc1c[nH]c2ccc(Cn3cncn3)cc12 [Rizatriptan benzoate] | 14.6
